This note sets out measurements from PubChem BioAssay (NCATS).

Several values for one entry are separate records, joined by “and”; a condition that tells them apart may be missing. Identical values can stand only once. Unmarked numbers belong to inactive results. Results filed as inconclusive are left out. Activity calls are given as the source filed them. Unless noted, calls follow the shape of the dose curve; as a rule, active = well fitted curve in the direction sought with a large enough effect; inconclusive = small, poorly fitted or top-dose-only effect, or another doubt; inactive = no such curve, though single readings can be large; an effect the other way counts as inactive or inconclusive.

The nature of assay [1]: qHTS Assay for Identifying Gametocytocidal Compounds (AID 743244).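 Also: % is scaled to controls: 0 for no effect and ±100 for the full control effect; actives lower the fluorescent signal which means gametocytes are killed.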 To be noted: P. falciparum 3D7 stage III-V gametocytes, alamarBlue, 72 h; max response: active compounds read low. A digest of the protocol: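 Viability read-out was resazurin reduction (alamarBlue, 24 h) measured at Ex 525/Em 598 nm. Beforehand, late-stage (III-V) 3D7 P. falciparum gametocytes at 20,000 cells/well were incubated with compound 72 h at 37C under 5% CO2.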
A general note: In qHTS, concentration-response curves come from the screen itself.

Assay [2] has as its target Atrial natriuretic peptide receptor 1 (Homo sapiens) (UniProt P16066). Put plainly: Natriuretic polypeptide receptor (hNpr1) antagonism - Pilot screen (AID 1347049; calls by dose curve;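 also: agonist-evoked cGMP luminescence read 20 min after hNppA addition; series mostly up to about 58 µM; % is scaled to controls: 0 for no effect and ±100 for the full control effect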). A digest of the protocol: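 Readout is cGMP-driven firefly luciferase luminescence in HEK293 cells carrying hNpr1 and a PDE5-domain GloSensor, read before and 20 min after 0.1 nM hNppA stimulation. Cells had 2% substrate reagent for 2 h and test compound for 30 min.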

Assay [3] concerns the target Atrial natriuretic peptide receptor 2 (Homo sapiens) (UniProt P20594). Put plainly: Natriuretic polypeptide receptor (hNpr2) antagonism - Pilot subtype selectivity assay (AID 1347050; calls by dose curve; also: % is scaled to controls: 0 for no effect and ±100 for the full control effect). The method in brief: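 Pilot selectivity screen against hNpr2: HEK293 cGMP-sensor cells are treated with LOPAC1280 compounds, then with hNppC peptide at 1 nM final. The cGMP-driven luminescence change over 20 min at room temperature is the read-out.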

For assay [4], the target named is Parathyroid hormone/parathyroid hormone-related peptide receptor (Homo sapiens) (UniProt Q03431). The assay is described as follows: qHTS for PTHR1 Agonists: Optimization Screen against the NCGC LOPAC library (AID 1347079).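 Also: GloSensor cAMP luminescence in HEK-293 GP2 cells expressing human PTHR1 with IBMX; 0% is about no effect.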 A digest of the protocol:
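Compounds were tested across a qHTS titration. PTHR1-expressing GP2 cells report cAMP rises via GloSensor luminescence after 1 hr compound exposure at 37C with IBMX present.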

For assay [5], the target named is N-terminal Xaa-Pro-Lys N-methyltransferase 1 (Homo sapiens) (UniProt Q9BV86). The assay is described as follows: qHTS Assay for Inhibitors of N-terminal methyltransferase 1 (NTMT1): LOPAC validation of the NTMT1 SAHH-coupled ThioGlo3 Assay (AID 1347143).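 Also: SAH from peptide methylation measured as thiol fluorescence via SAHH coupling and ThioGlo3; potency is read from the fitted curve at half-maximal effect; nearly all actives have a fitted effect of over 70% in size.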 The method in brief: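 Inhibition of NTMT1 methylation of peptide SPKRIA is followed by converting SAH with SAHH and labelling the released thiol with ThioGlo3. Plates are read at 340/450nm before and 30 min after reagent addition, both at room temperature.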

In assay [6] the test system is Zika virus NS2B-NS3 protease. The assay is described as follows: Primary screen GU AMC qHTS for Zika virus inhibitors (AID 1347154).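 Also: 0% = no-inhibitor control and -100% = no-enzyme control; nearly all actives have a fitted effect of over 70% in size.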 A digest of the protocol:
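Fluorogenic AMC-substrate cleavage by noncovalent NS2B-NS3 protease complex (25 nM, pH 8.0 Tris buffer with Tween 20) followed for 15 minutes at room temperature (~20% conversion). Percent inhibition from ex340/em450 signal change, fitted by 4-parameter Hill equation.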

Assay [7] concerns the target Lysine-specific demethylase 5B (Homo sapiens) (UniProt Q9UGL1). The assay is described as follows: Optimization screen for KDM5B Histone Demethylases FDH coupled qHTS against the LOPAC library (AID 1347166). Also: 0% is about no effect. The method in brief:
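KDM5BDeltaAP (200nM final) preincubated 10 min with compound, then 12.5uM H3K4Me3, 25uM a-ketoglutarate, ascorbate, Fe(II), NAD+ and FDH added; 50mM HEPES pH 7.5, 0.01% Tween-20. NADH fluorescence (340/450 nm) change over 30 min, room temperature.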

Assay [8] can be described thus: qHTS to identify inhibitors of the type 1 interferon - major histocompatibility complex class I in skeletal muscle: primary screen against the NCATS LOPAC collection (AID 1347405).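 Also: lytic HiBiT luminescence reporting HLA-B protein level; potency is read from the fitted curve at half-maximal effect.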 A digest of the protocol: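 Immortalized human C25cl48 myoblasts with HiBiT knocked into endogenous HLA-B*08:01 were stimulated with 4.0 ng/ml IFN-beta and given compounds in a 7-point, 1:4.3 titration from 46 uM final; after 24 hrs, lytic HiBiT luminescence was read.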

Assay [9] is described as follows: qHTS for inhibitors of adenylyl cyclases using a fission yeast platform: a pilot screen against the NCATS LOPAC library (AID 1347410).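 Also: plate controls were DMSO vehicle for no effect and DPI positive control for full effect.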 The method in brief:
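S. pombe CHP2027 (AC9-GNAS-PDE4D2) carrying a PKA-repressed fbp1-GFP reporter was exposed to LOPAC compounds (final up to 57 µM) for 18 h at 30C in the dark, in EMM with histidine, lysine and uracil; GFP gain-of-signal read by laser scanning cytometry.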

Assay [10] in a line: Validation qHTS assay for inhibitors of Activation Induced Cytidine Deaminase (AID): UDG Counterscreen signal (AID 1347427). Also: 0% is about no effect. A digest of the protocol: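 Counterscreen read of UDG activity (2 U/mL, 4/3x) in the FRET deamination format with AID (1 uM, 4/3x), DJC20/DJC23 substrates (250 nM, 4x), 4 h at room temperature. NaOH stop, fluorescence at 560 ex/665 em.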
For assay [11], the target named is Single-stranded DNA cytosine deaminase (Homo sapiens) (UniProt Q9GZX7). The assay is described as follows: Validation qHTS assay for inhibitors of Activation Induced Cytidine Deaminase (AID): AID signal (AID 1347429). Also: % is scaled to controls: 0 for no effect and ±100 for the full control effect. A digest of the protocol:
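AID and UDG were combined and compounds added at final up to 114 uM, then DJC20/DJC23 FRET substrate was added for 4 hr at room temperature. NaOH was then added for 30 min before fluorescence was read at 540/590 nm.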

Assay [12] can be described thus: Primary qHTS for inhibitors of La Crosse Virus (LACV) - induced cell death in SH-SY5Y cells (AID 1508616).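 Also: top concentration of the series differs between compounds; 0% = infected DMSO wells and 100% = uninfected DMSO wells; higher means more rescue of cells from virus-induced death.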 A digest of the protocol: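 Luminescent ATP readout (ATPLite 1step, 5 min room temperature) measured rescue from LACV-induced death after 6 days of infection at 0.01 MOI; normalized to infected DMSO wells and uninfected DMSO wells.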
A short description of assay [13]: Counterscreen qHTS for small molecule stabilizers of the endoplasmic reticulum resident proteome: GLuc-NoTag assay (AID 1508627). Also: potency is read from the fitted curve at half-maximal effect. A digest of the protocol:
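Luminescence of Gaussia luciferase secreted into the medium (coelenterazine, 0.07x final, unlysed cells) was the read-out. Human SH-SY5Y neuroblastoma cells constitutively secreting untagged GLuc received compound for 19 h, then 100 nM thapsigargin for 4 h.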

Assay [14] can be described thus: Confirmatory qHTS for small molecule stabilizers of the endoplasmic reticulum resident proteome: Secreted ER Calcium Modulated Protein (SERCaMP) assay (AID 1508628). Also: potency is read from the fitted curve at half-maximal effect; nearly all actives have a fitted effect of over 40% in size. A digest of the protocol:
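We seeded SH-SY5Y-GLuc-SERCaMP cells, added compounds (three concentrations in the primary run, eleven up to 76.6 uM in confirmation), incubated 16 h, depleted ER calcium with thapsigargin, and read luciferase 4 h later.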

A short description of assay [15]: Cell Viability qHTS for small molecule stabilizers of the endoplasmic reticulum resident proteome (AID 1508629).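 Also: human SH-SY5Y neuroblastoma cells carrying the GLuc-SERCaMP reporter; compound exposure about 46 h in total before the viability read; % is scaled to controls: 0 for no effect and ±100 for the full control effect.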 Conditions: cell viability counter-screen, 100 nM thapsigargin for final 4 h.
Another assay concerns the target Papain (Carica papaya) (UniProt P00784). The assay is described as follows: Primary qHTS assay for inhibitors of the protease papain (AID 1645873).
Assay [16] deals with Metallo-beta-lactamase type 2 (Klebsiella pneumoniae) (UniProt C7C422). The assay is described as follows: qHTS to identify inhibitors of the New Delhi Metallo-beta-lactamase (NDM): assay validation screen against the NCATS LOPAC Collection (AID 1794843). A digest of the protocol: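 NDM-1 at 2 nM final in 50 mM HEPES pH 7.0 with 1 uM ZnSO4 and 0.01% Tween20 was preincubated with library compounds in DMSO. Nitrocefin (50 uM stock) was then added, and absorbance at 485 nm was read at the kinetic plateau.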

Assay [17] deals with Glutathione peroxidase 1 (Homo sapiens) (UniProt P07203). The assay is described as follows: Primary qHTS Assay for Inhibitors of Recombinant Selenoprotein Glutathione Peroxidase 1 (GPX1) (AID 1845191). Also: nearly all actives have a fitted effect of over 65% in size. The method in brief:
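10 nM GPX1 + cpd, 30 min RT; start w/ 1 mM GSH, 0.5 mM cumene hydroperoxide, 0.5 mM NADPH, 100 nM GR, 0.01% BSA; buffer 50 mM Tris-HCl pH 7.5, 2 mM EDTA, 150 mM NaCl; Fl 340/450, 0 & 15 min.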

For assay [18], the target named is Phospholipid hydroperoxide glutathione peroxidase GPX4 (Homo sapiens) (UniProt P36969). Put plainly: Primary qHTS Assay for Inhibitors of Recombinant Selenoprotein Glutathione Peroxidase 4 (GPX4) (AID 1845192). Also: nearly all actives have a fitted effect of over 65% in size. Conditions: outcome: dose series up to 50 µM unless noted. A digest of the protocol:
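NADPH consumption, followed by fluorescence at 340/450 nm between 0 and 15 min, reports GPX4 activity via coupled glutathione reductase (100 nM). Enzyme 200 nM was pre-exposed to compound 30 min; 0.5 mM cumene hydroperoxide and 1 mM GSH served as substrates.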

The nature of assay [19]: qHTS assay to identify inhibitors of the type 1 interferon - major histocompatibility complex class I in skeletal muscle: Counter screen cell viability and HiBit confirmation (AID 1347412). Also: potency is read from the fitted curve at half-maximal effect; nearly all actives have a fitted effect of over 60% in size. To be noted: iHSKM muscle cells + IFN-b, HiBiT or CellTiter-Glo, 24 h; HiBiT. A digest of the protocol: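 HLA-B*08:01–HiBiT knock-in immortalized human myoblasts (C25cl48) stimulated with 4.0 ng/ml human IFN-beta and dosed with compound in a 12-point 1:3 titration (top final 46 uM). After 24 hrs at 37 C, HiBiT lytic luminescence or CellTiter Glo ATP read out.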

Papain (Carica papaya), sequence (P00784 whole entry, looked up): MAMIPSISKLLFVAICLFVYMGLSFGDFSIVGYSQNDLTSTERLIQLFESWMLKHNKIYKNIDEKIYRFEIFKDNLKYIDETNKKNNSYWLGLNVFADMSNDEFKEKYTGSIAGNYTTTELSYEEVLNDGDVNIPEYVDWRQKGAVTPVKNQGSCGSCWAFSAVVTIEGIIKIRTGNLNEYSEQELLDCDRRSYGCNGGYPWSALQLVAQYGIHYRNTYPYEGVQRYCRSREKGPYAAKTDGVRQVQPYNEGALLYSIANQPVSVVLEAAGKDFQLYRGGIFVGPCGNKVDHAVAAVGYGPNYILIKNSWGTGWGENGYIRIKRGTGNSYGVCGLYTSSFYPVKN
Lysine-specific demethylase 5B (Homo sapiens), sequence (Q9UGL1 whole entry, looked up): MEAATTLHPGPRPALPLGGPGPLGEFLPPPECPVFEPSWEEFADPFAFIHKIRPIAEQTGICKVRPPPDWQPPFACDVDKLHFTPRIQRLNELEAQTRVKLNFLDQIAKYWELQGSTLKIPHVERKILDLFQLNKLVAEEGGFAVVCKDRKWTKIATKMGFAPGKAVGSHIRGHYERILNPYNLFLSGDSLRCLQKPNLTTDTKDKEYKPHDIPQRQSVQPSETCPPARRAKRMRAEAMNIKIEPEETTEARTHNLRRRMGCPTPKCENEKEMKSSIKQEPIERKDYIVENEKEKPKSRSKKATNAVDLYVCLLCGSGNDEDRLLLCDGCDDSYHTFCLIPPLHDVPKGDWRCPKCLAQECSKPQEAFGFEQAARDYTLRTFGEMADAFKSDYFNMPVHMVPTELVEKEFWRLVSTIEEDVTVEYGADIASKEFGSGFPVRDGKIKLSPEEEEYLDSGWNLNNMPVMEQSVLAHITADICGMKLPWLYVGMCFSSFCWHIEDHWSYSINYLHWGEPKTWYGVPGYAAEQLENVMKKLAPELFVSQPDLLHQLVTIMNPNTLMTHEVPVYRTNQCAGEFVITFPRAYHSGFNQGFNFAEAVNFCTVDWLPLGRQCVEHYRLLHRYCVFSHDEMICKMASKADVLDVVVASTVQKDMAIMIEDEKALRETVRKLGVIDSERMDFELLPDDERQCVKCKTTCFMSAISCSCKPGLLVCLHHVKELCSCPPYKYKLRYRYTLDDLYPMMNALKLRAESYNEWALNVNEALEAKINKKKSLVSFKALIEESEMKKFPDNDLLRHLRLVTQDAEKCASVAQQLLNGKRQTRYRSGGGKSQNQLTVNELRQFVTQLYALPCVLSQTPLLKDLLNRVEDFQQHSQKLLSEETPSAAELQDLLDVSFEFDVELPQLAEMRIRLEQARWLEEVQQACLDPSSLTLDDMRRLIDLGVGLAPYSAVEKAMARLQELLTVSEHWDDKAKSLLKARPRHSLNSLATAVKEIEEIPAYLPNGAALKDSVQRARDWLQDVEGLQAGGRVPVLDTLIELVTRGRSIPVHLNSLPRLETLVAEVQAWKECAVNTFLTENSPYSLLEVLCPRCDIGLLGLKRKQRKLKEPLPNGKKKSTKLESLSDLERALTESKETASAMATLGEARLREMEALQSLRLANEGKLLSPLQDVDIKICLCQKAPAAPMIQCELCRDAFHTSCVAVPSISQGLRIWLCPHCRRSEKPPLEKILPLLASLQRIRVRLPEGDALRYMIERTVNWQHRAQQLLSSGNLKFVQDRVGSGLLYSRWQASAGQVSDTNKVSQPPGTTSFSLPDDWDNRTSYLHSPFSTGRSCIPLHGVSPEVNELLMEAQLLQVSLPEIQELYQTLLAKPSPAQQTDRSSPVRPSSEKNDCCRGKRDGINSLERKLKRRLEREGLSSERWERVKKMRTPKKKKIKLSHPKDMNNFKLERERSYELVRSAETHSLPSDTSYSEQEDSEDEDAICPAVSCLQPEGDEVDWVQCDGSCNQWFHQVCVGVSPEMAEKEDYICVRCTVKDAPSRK
N-terminal Xaa-Pro-Lys N-methyltransferase 1 (Homo sapiens), sequence (Q9BV86 whole entry, looked up): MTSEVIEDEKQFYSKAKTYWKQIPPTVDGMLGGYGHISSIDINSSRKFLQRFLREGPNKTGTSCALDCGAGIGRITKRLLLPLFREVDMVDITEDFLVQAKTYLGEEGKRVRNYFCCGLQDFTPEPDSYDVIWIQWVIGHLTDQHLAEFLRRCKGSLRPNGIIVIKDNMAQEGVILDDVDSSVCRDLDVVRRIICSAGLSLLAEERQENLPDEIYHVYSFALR
Parathyroid hormone/parathyroid hormone-related peptide receptor (Homo sapiens), sequence (Q03431 whole entry, looked up): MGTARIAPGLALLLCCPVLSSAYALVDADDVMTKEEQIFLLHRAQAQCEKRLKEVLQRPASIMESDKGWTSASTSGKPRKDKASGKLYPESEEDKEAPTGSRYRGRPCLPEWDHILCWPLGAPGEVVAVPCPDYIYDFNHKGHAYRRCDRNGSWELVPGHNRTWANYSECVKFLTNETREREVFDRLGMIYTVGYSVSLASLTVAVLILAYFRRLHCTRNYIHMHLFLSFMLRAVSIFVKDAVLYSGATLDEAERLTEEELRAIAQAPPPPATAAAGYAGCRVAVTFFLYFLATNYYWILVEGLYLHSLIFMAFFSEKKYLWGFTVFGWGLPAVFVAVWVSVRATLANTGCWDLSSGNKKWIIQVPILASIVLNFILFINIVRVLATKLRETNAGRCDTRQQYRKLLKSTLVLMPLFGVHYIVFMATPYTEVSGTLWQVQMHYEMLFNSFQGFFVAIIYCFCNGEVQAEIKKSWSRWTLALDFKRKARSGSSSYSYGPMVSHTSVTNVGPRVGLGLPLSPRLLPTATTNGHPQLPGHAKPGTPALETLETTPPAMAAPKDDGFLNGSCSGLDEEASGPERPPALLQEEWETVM
Atrial natriuretic peptide receptor 1 (Homo sapiens), sequence (P16066 whole entry, looked up): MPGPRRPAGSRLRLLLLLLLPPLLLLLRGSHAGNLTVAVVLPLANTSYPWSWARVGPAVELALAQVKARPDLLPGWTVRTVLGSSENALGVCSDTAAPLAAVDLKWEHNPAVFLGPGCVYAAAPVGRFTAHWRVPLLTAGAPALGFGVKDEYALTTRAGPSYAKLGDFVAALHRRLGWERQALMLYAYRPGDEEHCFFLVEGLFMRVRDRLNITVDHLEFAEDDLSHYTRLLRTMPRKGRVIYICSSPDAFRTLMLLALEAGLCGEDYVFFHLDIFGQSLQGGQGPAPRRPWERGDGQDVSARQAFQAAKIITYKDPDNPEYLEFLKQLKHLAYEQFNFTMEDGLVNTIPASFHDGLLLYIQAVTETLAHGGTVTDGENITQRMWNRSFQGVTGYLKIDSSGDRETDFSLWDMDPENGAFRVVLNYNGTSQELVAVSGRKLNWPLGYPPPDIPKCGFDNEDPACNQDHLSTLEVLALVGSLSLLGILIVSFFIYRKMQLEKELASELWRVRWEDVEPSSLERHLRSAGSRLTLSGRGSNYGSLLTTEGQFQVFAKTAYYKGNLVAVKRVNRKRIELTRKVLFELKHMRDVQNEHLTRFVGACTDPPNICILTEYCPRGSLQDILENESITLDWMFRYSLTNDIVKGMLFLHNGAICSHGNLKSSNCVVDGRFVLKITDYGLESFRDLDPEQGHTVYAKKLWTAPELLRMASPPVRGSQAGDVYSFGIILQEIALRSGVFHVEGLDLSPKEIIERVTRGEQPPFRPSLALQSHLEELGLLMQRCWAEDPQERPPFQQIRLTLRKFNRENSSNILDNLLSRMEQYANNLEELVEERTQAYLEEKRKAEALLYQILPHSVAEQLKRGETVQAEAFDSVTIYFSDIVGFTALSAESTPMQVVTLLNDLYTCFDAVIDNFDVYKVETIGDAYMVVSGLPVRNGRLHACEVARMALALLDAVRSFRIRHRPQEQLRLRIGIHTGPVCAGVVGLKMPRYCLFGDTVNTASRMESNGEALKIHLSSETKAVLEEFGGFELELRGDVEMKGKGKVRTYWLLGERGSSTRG
Atrial natriuretic peptide receptor 2 (Homo sapiens), sequence (P20594 whole entry, looked up): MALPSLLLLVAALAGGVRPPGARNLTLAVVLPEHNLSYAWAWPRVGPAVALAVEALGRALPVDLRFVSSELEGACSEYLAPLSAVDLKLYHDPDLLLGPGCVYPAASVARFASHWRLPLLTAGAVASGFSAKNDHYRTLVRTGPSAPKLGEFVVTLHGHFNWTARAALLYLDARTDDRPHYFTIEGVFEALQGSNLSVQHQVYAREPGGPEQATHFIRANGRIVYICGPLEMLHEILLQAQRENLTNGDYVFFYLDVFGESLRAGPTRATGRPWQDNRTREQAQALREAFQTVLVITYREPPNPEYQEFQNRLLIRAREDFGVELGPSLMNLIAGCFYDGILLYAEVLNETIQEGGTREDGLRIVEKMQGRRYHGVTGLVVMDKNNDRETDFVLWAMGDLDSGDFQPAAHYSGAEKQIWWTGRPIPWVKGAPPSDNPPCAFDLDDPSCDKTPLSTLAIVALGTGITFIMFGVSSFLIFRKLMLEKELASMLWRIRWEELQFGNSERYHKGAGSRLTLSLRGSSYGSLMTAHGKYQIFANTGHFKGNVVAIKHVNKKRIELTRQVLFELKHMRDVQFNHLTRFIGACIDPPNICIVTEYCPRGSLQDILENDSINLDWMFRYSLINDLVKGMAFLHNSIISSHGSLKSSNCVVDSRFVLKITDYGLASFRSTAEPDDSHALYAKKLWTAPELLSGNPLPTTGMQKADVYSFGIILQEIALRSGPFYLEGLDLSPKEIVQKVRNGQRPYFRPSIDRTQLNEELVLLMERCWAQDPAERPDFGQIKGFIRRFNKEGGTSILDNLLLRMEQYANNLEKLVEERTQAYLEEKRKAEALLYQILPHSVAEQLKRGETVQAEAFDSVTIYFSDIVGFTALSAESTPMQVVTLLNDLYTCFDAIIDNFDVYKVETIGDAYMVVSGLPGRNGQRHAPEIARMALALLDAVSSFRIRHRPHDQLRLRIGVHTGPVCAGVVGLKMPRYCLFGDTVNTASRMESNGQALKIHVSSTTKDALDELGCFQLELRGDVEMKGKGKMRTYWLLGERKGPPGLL
Glutathione peroxidase 1 (Homo sapiens), sequence (P07203 whole entry, looked up): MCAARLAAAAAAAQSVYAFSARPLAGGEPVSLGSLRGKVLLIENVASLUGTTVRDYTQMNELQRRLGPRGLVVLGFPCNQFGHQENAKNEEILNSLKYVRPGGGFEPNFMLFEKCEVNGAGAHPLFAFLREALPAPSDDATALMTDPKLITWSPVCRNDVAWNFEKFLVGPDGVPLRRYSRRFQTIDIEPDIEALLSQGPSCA

Consider `O=Nc1c(-c2c(O)[nH]c3ccccc23)[nH]c2ccccc12`, for which the results for the max response in assay [1] and in assay [15] were 1.55% and -10.5%, respectively. The Potency result (in [2]; in [3]; in assay [6]; in [11]; with Papain (Carica papaya); in assay [16]) was “inactive” each time. Also, the Potency result in assay [17] and in assay [18] was “inactive” each time. For the same molecule, the molecule was called inactive in [4], in assay [7], in [9], in assay [10] and in [12]. The Potency is 20 µM (active) in assay [5]; 11.2 µM (active) in [8]; 15.8 µM (active) in [13]; 28.2 µM (active) and 4.47 µM (active) in [14]; 14 µM (active) in assay [19].
